17 compounds from PubChem BioAssay (NCATS) can be followed below.

Inconclusive results are not listed. Active and inactive are the calls of the source. Calls follow the shape of the dose curve; as a rule, active = well fitted curve in the direction sought with a large enough effect; inconclusive = small, poorly fitted or top-dose-only effect, or another doubt; inactive = no such curve, though single readings can be large; an effect the other way counts as inactive or inconclusive.

A short description of experiment [1]: Quantitative High-Throughput drug screen in 47 multiple myeloma cell lines against the NCATS MIPE library collection: KMS26_JCRB cell viability assay (AID 1918975). Also: nearly all actives have a fitted effect of over 45% in size. A digest of the protocol: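 Myeloma cells (500 per well) were exposed to MIPE 4.0 compounds by pin transfer and incubated 48 hours at 37C, 5% CO2. Viability was read as ATP by CellTiter-Glo luminescence, normalised to DMSO (100%) and media-only (0%) wells.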

The nature of experiment [2]: Quantitative High-Throughput drug screen in 47 multiple myeloma cell lines against the NCATS MIPE library collection: MMM1_PLB cell viability assay (AID 1918976). Also: nearly all actives have a fitted effect of over 35% in size. The method in brief: (§1)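 Readout: median RLU from CellTiter-Glo after 5 min at room temperature. Preceding step was 48 h drug treatment of 500 cells/well at 37 °C, 5% CO2, with DMSO-only and media-only control wells.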

Experiment [3] is described as follows: Quantitative High-Throughput drug screen in 47 multiple myeloma cell lines against the NCATS MIPE library collection: NCIH929_DSMZ cell viability assay (AID 1918978). Also: nearly all actives have a fitted effect of over 35% in size. The method in brief: as §1
Experiment [4] can be described thus: Quantitative High-Throughput drug screen in 47 multiple myeloma cell lines against the NCATS MIPE library collection: OCIMY1_PLB cell viability assay (AID 1918979). Also: nearly all actives have a fitted effect of over 35% in size. As to viability: series mostly up to about 46 µM. The method in brief: as §1
Experiment [5] can be described thus: Quantitative High-Throughput drug screen in 47 multiple myeloma cell lines against the NCATS MIPE library collection: MM1S_ATCC cell viability assay (AID 1918980). Also: nearly all actives have a fitted effect of over 45% in size. The method in brief: as §1
Experiment [6] is described as follows: Quantitative High-Throughput drug screen in 47 multiple myeloma cell lines against the NCATS MIPE library collection: MM1R_ATCC cell viability assay (AID 1918981). Also: nearly all actives have a fitted effect of over 35% in size. The method in brief: as §1
Experiment [7] can be described thus: Quantitative High-Throughput drug screen in 47 multiple myeloma cell lines against the NCATS MIPE library collection: LP1_DSMZ cell viability assay (AID 1918982). Also: nearly all actives have a fitted effect of over 35% in size. A digest of the protocol:
as §1

The nature of experiment [8]: Quantitative High-Throughput drug screen in 47 multiple myeloma cell lines against the NCATS MIPE library collection: KMS28PE_JCRB cell viability assay (AID 1918983). Also: nearly all actives have a fitted effect of over 35% in size. The method in brief: as §1
The nature of experiment [9]: Quantitative High-Throughput drug screen in 47 multiple myeloma cell lines against the NCATS MIPE library collection: L363_DSMZ cell viability assay (AID 1918984). Also: nearly all actives have a fitted effect of over 40% in size. The method in brief:
as §1

Experiment [10] is described as follows: Quantitative High-Throughput drug screen in 47 multiple myeloma cell lines against the NCATS MIPE library collection: MOLP8_DSMZ cell viability assay (AID 1918977). Also: nearly all actives have a fitted effect of over 45% in size. The method in brief: as §1
Potency is read from the fitted curve at half-maximal effect.

Take `C=CC(=O)Nc1cccc(Oc2nc(Nc3ccc(N4CCN(C)CC4)cc3)ncc2Cl)c1`: the Potency is 26400 nM (active) in [1]; 23500 nM (active) in experiment [2]; 3720 nM (active) in [3]; 16600 nM (active) in experiment [4]; 18700 nM (active) in experiment [5]; 14800 nM (active) in [6]. Moreover, the Potency is 16600 nM (active) in experiment [7], 18700 nM (active) in experiment [8] and 5260 nM (active) in [9].

For `Cc1cc(C(=O)N2CCN(c3cccc(Cl)c3)CC2)n(-c2ccccc2)n1`, the Potency was 18700 nM (active) in experiment [1]; 7430 nM (active) in experiment [2]; 16600 nM (active) in experiment [3]; 3720 nM (active) in [4]; 16600 nM (active) in [5]; 9350 nM (active) in [6]. Further, the figures for the Potency in experiment [7], in [8] and in experiment [9] were 5260 nM (active), 1870 nM (active) and 132 nM (active), respectively.

`Cc1ccc(S(=O)(=O)Nc2cc(Cl)ccc2C(=O)Nc2nc(-c3ccccc3)cs2)cc1`: the Potency was 18700 nM (active) in [1]; 7430 nM (active) in experiment [2]; 20900 nM (active) in experiment [10]; 14800 nM (active) in experiment [5]; 9350 nM (active) in [7].

For `CNC(=O)c1ccccc1Nc1nc(Nc2ccc(N3CCOCC3)cc2OC)ncc1Cl`, the Potency in [1] is 418 nM (active); in experiment [2], 526 nM (active); in experiment [10] it was 14800 nM (active); in [3], 166 nM (active); in experiment [5], 662 nM (active); in [6] it was 833 nM (active). For the same compound, the Potency in [8] was 935 nM (active); in experiment [9] it was 132 nM (active).

For `CN(C)Cc1c(C(=O)NCCOc2ccc(C(=O)NO)cc2)oc2ccccc12`, the Potency in [1] was 1050 nM (active); in experiment [2], 590 nM (active); in experiment [3], 1050 nM (active); in experiment [4], 1660 nM (active); in experiment [5], 469 nM (active); in [6] it was 469 nM (active). For the same compound, the Potency is 743 nM (active) in [8] and 332 nM (active) in experiment [9].

For the compound `Cc1nc(Nc2n[nH]c3c2CN(C(=O)N[C@H](CN(C)C)c2ccccc2)C3(C)C)c2sccc2n1`, the Potency in experiment [1] was 2960 nM (active); in [2], 4690 nM (active); in [3], 148 nM (active); in experiment [5] it was 2640 nM (active); in experiment [6], 1050 nM (active); in experiment [7], 7.9 nM (active). Besides, the Potency in experiment [8] was 418 nM (active).

`CC1(C)CCC(c2ccc(Cl)cc2)=C(CN2CCN(c3ccc(C(=O)NS(=O)(=O)c4ccc(N[C@H](CCN5CCOCC5)CSc5ccccc5)c(S(=O)(=O)C(F)(F)F)c4)cc3)CC2)C1`: the Potency was 105 nM (active) in experiment [1]; 93.5 nM (active) in experiment [2]; 13200 nM (active) in [3]; 7430 nM (active) in experiment [4]; 332 nM (active) in experiment [5]; 20900 nM (active) in [7]. Moreover, in experiment [8], the Potency was 469 nM (active).

As to `CC(=O)OCC(=O)[C@@]1(O)[C@H](C)C[C@H]2[C@@H]3C=C(C)C4=Cc5c(cnn5-c5ccccc5)C[C@]4(C)[C@@H]3[C@@H](O)C[C@@]21C`, the Potency in experiment [1] was 10500 nM (active); in experiment [2], 16600 nM (active); in [3] it was 8330 nM (active); in experiment [4] it was 9350 nM (active); in experiment [5] it was 13.2 nM (active); in experiment [6], 9350 nM (active). The figures for the Potency in experiment [8] and in experiment [9] were 20900 nM (active) and 46.9 nM (active), respectively.

Turning to `CCS(=O)(=O)c1cccc(-c2cc(C(=O)NC3CCN(C)CC3)c(C)c3[nH]c4ncc(C)cc4c23)c1`, the Potency was 2960 nM (active) in [1]; 4180 nM (active) in [2]; 1050 nM (active) in experiment [10]; 1180 nM (active) in experiment [3]; 1660 nM (active) in experiment [5]; 1660 nM (active) in experiment [6]. In addition, the figures for the Potency in experiment [8] and in experiment [9] were 1870 nM (active) and 1480 nM (active), respectively.

Consider `Cn1c(=O)n(-c2ccc(C(C)(C)C#N)cc2)c2c3cc(-c4cnc5ccccc5c4)ccc3ncc21`, for which the Potency in experiment [1] was 209 nM (active); in experiment [2], 209 nM (active); in experiment [10], 16.6 nM (active); in experiment [4], 66.2 nM (active); in experiment [5] it was 296 nM (active); in experiment [6], 118 nM (active). Besides, the Potency in experiment [8] was 52.6 nM (active).

Turning to `CC(C)C[C@H](NC(=O)CNC(=O)c1cc(Cl)ccc1Cl)B(O)O`, the Potency in experiment [1] was 118 nM (active); in experiment [2] it was 9350 nM (active); in experiment [3], 37.2 nM (active); in experiment [4], 66.2 nM (active); in experiment [5] it was 41.8 nM (active); in experiment [6], 41.8 nM (active). Besides, the values for the Potency in [7], in [8] and in experiment [9] were 132 nM (active), 83.3 nM (active) and 132 nM (active), respectively.

`NC(=O)Nc1cc(-c2cccc(F)c2)sc1C(=O)N[C@H]1CCCNC1`: the Potency in experiment [1] is 11800 nM (active); in [2], 4690 nM (active); in experiment [10], 118 nM (active); in experiment [3] it was 2640 nM (active); in [5], 132 nM (active); in [8], 2640 nM (active). In addition, in experiment [9], the Potency is 16.6 nM (active).

As for `CCC(=C(c1ccccc1)c1ccc(OCCN(C)C)cc1)c1ccccc1`, the Potency in experiment [1] is 20900 nM (active); in [2], 23500 nM (active); in experiment [3] it was 20900 nM (active); in [5], 29600 nM (active); in experiment [6] it was 23500 nM (active); in [8], 18700 nM (active). Besides, the Potency in experiment [9] was 20900 nM (active). For the same compound, the Potency result in [4] was “inactive”.

With `OCCCNc1cc(-c2ccnc(Nc3cccc(Cl)c3)n2)ccn1`, the Potency in [1] is 132 nM (active); in [2] it was 166 nM (active); in experiment [3] it was 29.6 nM (active); in experiment [4], 235 nM (active); in experiment [5], 118 nM (active); in [8] it was 148 nM (active). In experiment [9], the Potency is 33.2 nM (active).

Turning to `COc1cc(C(=O)N2CCC(N3CCN(C)CC3)CC2)ccc1Nc1ncc2c(n1)N(C)c1ccccc1C(=O)N2C`, the Potency is 1660 nM (active) in experiment [1]; 1660 nM (active) in experiment [2]; 2090 nM (active) in experiment [10]; 4180 nM (active) in experiment [3]; 6620 nM (active) in experiment [5]; 6620 nM (active) in experiment [6]. The Potency is 3320 nM (active) in experiment [8] and 4690 nM (active) in experiment [9].

Regarding `Cc1cn2c(-c3cn[nH]c3)cnc2c(Nc2ccc(C(=O)N3CCNCC3)cc2F)n1`, the Potency in experiment [1] was 16600 nM (active); in [2] it was 14800 nM (active); in experiment [3], 8330 nM (active); in experiment [5], 4690 nM (active); in [6], 20900 nM (active); in experiment [8], 18700 nM (active).

For the compound `CN1CC[C@@H](c2c(O)cc(O)c3c(=O)cc(-c4ccccc4Cl)oc23)[C@@H](O)C1`, the Potency in experiment [1] was 105 nM (active); in [2], 187 nM (active); in experiment [10], 52.6 nM (active); in experiment [3] it was 74.3 nM (active); in experiment [5] it was 93.5 nM (active); in experiment [6], 105 nM (active). Moreover, the Potency in experiment [8] was 132 nM (active).
